The entries come from a sample that favours hits as a whole.
Pf apPOL inh – Pf-apPOL DNA polymerase inhibition | Recombinant Pf-apPOL, molecular beacon fluorescence, 1.5 h | inhibition, % at 10 µM | hit rate 0.25% among 210,000
mHTT-CaM PPI inh – mHTT-calmodulin interaction abrogation | AlphaScreen His-mHTT/GST-CaM binding, luminescence | inhibition, % at 15 µM | AID 1671202 | hit rate 3.6% among 190,000
Numbers stand for hits; 0 = inactive; - = no result given. No stated cut-off is given here; in the data, active means inhibition above about 50%; inactive means the rest.

SMILES	Pf apPOL inh	mHTT-CaM PPI inh
CC(C)CC(=O)Nc1cccc(NC(=O)c2cccs2)c1	0	0
O=C(c1ccc(Br)cc1)N1CCC(n2c(-c3ccco3)nc3cccnc32)C1 (centres undefined)	0	83.5
Cc1ccc(S(=O)(=O)N2CCCC(C)(C(=O)NCc3ccc(F)cc3)C2)c(C)c1 (centres undefined)	0	0
CCc1ccc(NC(=O)c2ccc(F)c(S(=O)(=O)NCc3cccs3)c2)cc1	0	0
NC(=O)c1nn2c(C(F)(F)F)cc(-c3ccc(Cl)cc3)nc2c1Cl	0	0
CC(C)(C)c1ccc(Cn2c(N)nc3ccccc32)cc1	0	89
COc1ccc(/C=C2\C(=O)Nc3ccc(Br)cc32)cc1O	0	99
CCOc1cc(C(=O)Nc2ccc(NC(C)=O)cc2)cc(OCC)c1OCC	0	0
COCCCNC1C2CC3CC(C2)CC1C3 (centres undefined)	0	0
CC(C)c1ccc(/C=C2\C(=O)Nc3ccc(Br)cc32)cc1	0	0
Cc1ccc(Nc2c([N+](=O)[O-])cc([N+](=O)[O-])c3cccnc23)cc1C	0	0
Cc1cccc2c1NC(c1ccc([N+](=O)[O-])cc1)C1CC=CC21 (centres undefined)	0	0
COc1ccc2oc(=O)c(-c3nnc(Nc4cc(Cl)ccc4OC)s3)cc2c1	0	0
NNc1ncc([N+](=O)[O-])c2nc[nH]c12	-	100
Cc1ccc(-n2nc3c(c2NC(=O)COc2ccc(Cl)cc2Cl)CS(=O)(=O)C3)cc1	0	0
Cc1ccc(C2CC(C(F)(F)F)n3nc(C(=O)Nc4cccnc4)cc3N2)cc1 (centres undefined)	0	0
O=C(c1ccc(OCC2CCCN(C(=O)c3ccccn3)C2)cc1)N1CCOCC1 (centres undefined)	0	0
CCNc1cc(N2CCCC(CCC(=O)N3CCN(c4cccc(C)c4)CC3)C2)ncn1 (centres undefined)	0	0
c1cnc2c(c1)ccc1cccnc12	0	-
Cc1cc(C)nc(NC(c2ccco2)c2ccc3cccnc3c2O)n1 (centres undefined)	0	100
CCn1cc2c3c(cccc31)CN(C(=O)Nc1cccc(F)c1C)CC2	0	0
CN(C)c1ccc(C=C2C(=O)c3ccccc3C2=O)cc1Br	0	0
COc1cccc(CNc2nccn3cncc23)c1	0	0
COc1cc(O)c(C(CCN2CCCCC2)c2ccc3c(c2)OCO3)c(OC)c1 (centres undefined)	0	0
Cc1ccnc(OCC(=O)NCCc2ccccc2)n1	0	0
SMILES	Pf apPOL inh	mHTT-CaM PPI inh
Clc1ccccc1CN1CCc2nc(Nc3ccc4c(c3)OCCO4)ncc2C1	0	78
Cc1cc(C)c(S(=O)(=O)NCCC2CCN(C(=O)c3ccccc3)CC2)cc1C	0	63.7
Cc1sc2nc(C)n(Cc3ccc(C(F)(F)F)cc3)c(=O)c2c1C	0	88.0
Cc1ccc(C)c(OCCn2cc(C=C3C(=O)N(C)C(=O)N(C)C3=O)c3ccccc32)c1	0	0
CC(C)C(=O)NC(/C=C/c1ccccc1)c1cc([N+](=O)[O-])c2cccnc2c1O (centres undefined)	0	0
CC1=NOC(=O)/C1=C/c1ccc(OCc2cccc(F)c2)c(Br)c1	0	0
COCCN=C1Nc2ccccc2NC12CCCN(C(=O)Nc1ccc(F)cc1F)C2 (centres undefined)	0	99.8
O=C(NC1CC1)c1ccc(OCC2CCN(C(=O)C3CCCCC3)CC2)cc1	0	0
COC(=O)c1cnc2nc(C)ccc2c1Nc1cccc(Br)c1	0	0
CCCNc1cc(N2CCC(CCC(=O)N3CCC(C)CC3)CC2)ncn1	0	0
O=Cc1ccc(-c2ccc(S(=O)(=O)O)cc2)o1	0	76
O=C(c1cccs1)N1CCN(c2cc(N3CCCCCC3)c(F)cc2[N+](=O)[O-])CC1	0	59.7
CC(=O)c1cc(C#N)c(SCC(=O)c2ccc(O)c(O)c2)nc1C	0	88
CC(=O)NC(c1ccco1)c1cc(Cl)c2cccnc2c1O (centres undefined)	0	100
CSc1ccc(N2CC(c3nnc(NC(=O)c4cccc(F)c4)o3)CC2=O)cc1 (centres undefined)	0	62.4
CCNc1cc(N2CCC(CCC(=O)Nc3ccc(OC)c(OC)c3)CC2)ncn1	0	0
CC1=C(C#N)C(=O)N(C)C(=O)/C1=C\c1ccc(-c2ccc(Br)cc2C(=O)O)o1	0	0
COc1ccc(C(=O)N2CCc3c(nc4cc(-c5ccccc5Cl)[nH]n4c3=O)C2)cn1	0	53
CCOc1ccc(NC(=O)C2CCCN(c3nccc4sccc34)C2)cc1 (centres undefined)	0	0
CC(C)(C)NC(=O)N1CCC(CNC(=O)C2(c3cccs3)CCCC2)CC1	0	0
CCCCN(C)C(=O)c1ccn2c(-c3ccccc3)nnc2c1	0	0
COc1ccc(-c2nc3cccnc3n2C2CCN(C(=O)NCc3ccc(F)cc3)C2)cc1 (centres undefined)	0	77.2
CCCCC1=NN(C(=O)COc2ccc(Cl)c(C)c2)C(O)(C(F)(F)F)C1 (centres undefined)	0	100
Cc1cccc(-n2nc3c(c2NC(=O)COc2ccc(Cl)cc2)CSC3)c1C	0	0
CCc1cccc(NC(=O)C2CCN(c3c(C#N)cnc4ccc(OC)cc34)CC2)c1	0	0
SMILES	Pf apPOL inh	mHTT-CaM PPI inh
COc1ccc(C(O)CN2CCN(c3ccc(OC)cc3)CC2)cc1 (centres undefined)	0	0
CC1=NN(c2ccc(C)c(Cl)c2)C(=O)C1	0	91.1
CC(C)(C)C(=O)C=C1C(=O)Nc2ccc(Br)cc21	0	-
CCN(CC)c1ccc(C(=O)N2CCc3nc[nH]c3C2)cc1	0	0
CCOC(CNC(=O)c1ccc(N2CCc3ccccc32)c([N+](=O)[O-])c1)OCC	0	56.0
COc1ccccc1Nc1nc(-c2ccccn2)cs1	0	97
